Rows were chosen to be rich in hits. Some 6.4% of all compounds tested hit in one or more screens of this group.
Luc counter – blocks Kinase-Glo luciferase, a counter-screen artifact. Kinase-Glo luciferase, ATP luminescence, 8 min. 200,000 compounds, 0.28% hits. Q27757. AID 1379. Potency, µM (top dose mostly 38.3 µM), for the others: at the top dose activity change, negative = inhibition, hits mostly inhibitors; also: nearly all actives have a fitted effect of over 60% in size
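Substrate mix (final 50 mM imidazole pH 7.2, 50 mM KCl, 7 mM MgCl2, 10 uM ATP, 0.01% Tween 20, 0.05% BSA) plus pin-tool compound, then Kinase-Glo detection mix; 8 min ambient, luminescence read.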
RORgamma inh – ROR gamma (mouse) transcription inhibition; AID 2551; 310,000 compounds, 5.4% hits; P51450; Potency, µM (doses to about 53.6 µM), for inactives: top-dose activity change, negative = inhibition, most hits filed as inhibitors; Drosophila S2 Gal4-RORgamma UAS-luciferase reporter, 20 h; also: nearly all actives have a fitted effect of over 60% in size
Target sequence (P51450 whole entry, looked up, the tested form may be a part): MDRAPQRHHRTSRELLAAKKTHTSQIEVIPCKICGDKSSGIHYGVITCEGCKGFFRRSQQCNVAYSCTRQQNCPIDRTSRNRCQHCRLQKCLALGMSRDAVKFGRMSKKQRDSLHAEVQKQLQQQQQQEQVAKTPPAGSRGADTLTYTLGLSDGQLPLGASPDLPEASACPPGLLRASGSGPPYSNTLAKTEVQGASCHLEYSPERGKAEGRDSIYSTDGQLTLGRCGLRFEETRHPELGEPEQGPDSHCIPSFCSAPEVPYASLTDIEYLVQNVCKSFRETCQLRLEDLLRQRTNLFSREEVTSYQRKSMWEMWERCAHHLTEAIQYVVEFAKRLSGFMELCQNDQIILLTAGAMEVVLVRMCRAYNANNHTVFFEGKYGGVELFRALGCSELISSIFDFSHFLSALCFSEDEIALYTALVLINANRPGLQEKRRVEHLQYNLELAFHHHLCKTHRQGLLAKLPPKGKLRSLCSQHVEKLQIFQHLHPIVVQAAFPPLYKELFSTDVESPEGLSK
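Luminescence from a UAS-regulated Photinus luciferase reporter in stably transfected Drosophila Schneider cells is measured; decreased signal marks ROR gamma inhibition. Fusion expression is induced by 700 uM copper sulfate for 20 hr.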
Gal4-VP16 FLuc – Gal4-VP16 reporter inhibition counter-screen; Potency, µM (series often up to 53.6 µM), for inactives: at the top dose activity, negative = inhibition, usual class: inhibitors; AID 2546; Drosophila S2 Gal4-VP16 UAS-luciferase, luminescence, 20 h; 310,000 compounds, 3.5% hits;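 also: Gal4-VP16 expression switched on by copper sulfate through the metallothionein promoter; nearly all actives have a fitted effect of over 50% in size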
Active calls of the source: *; ? = inconclusive; · = no result given; [ ] = dose if it differs, or a comment. Calls follow the shape of the dose curve; as a rule, active = well fitted curve in the direction sought with a large enough effect; inconclusive = small, poorly fitted or top-dose-only effect, or another doubt; inactive = no such curve, though single readings can be large; an effect the other way counts as inactive or inconclusive. % is scaled to controls: 0 for no effect and ±100 for the full control effect; potency is read from the fitted curve at half-maximal effect.

SMILES	Luc counter	RORgamma inh	Gal4-VP16 FLuc
CC(NC(=O)Cc1ccccc1)c1nc2ccccc2[nH]1 (stereo not drawn)	1.7%	43.0%	-7.5%
O=C(NC(=S)Nc1ccccc1)c1cc(-c2ccccc2)nc2ccccc12	-4.7%	0.282µM*	4.47µM*
O=C1C[C@@H](O)[C@@H](O)[C@@H]2[C@H]3C(=O)N(c4ccc(F)cc4F)C(=O)[C@@H]3CC[C@@H]12	·	10.8%[10 µM]	4.3%[10 µM]
COc1ccc(Cl)cc1NC(=O)C/C(C)=N/NC(=O)c1ccc(O)cc1	·	8.91µM*	?
COc1ccc(C(CNC(=O)Cc2ccc(-c3ccccc3)cc2)N(C)C)cc1 (stereo not drawn)	·	-10.5%	-3.8%
CSCC[C@H](NC(=O)[C@H](CC(C)C)NC(=O)CCNC(=O)[C@@H](NC(=O)[C@H](Cc1ccccc1)NC(=O)[C@H](CO)NC(=O)[C@@H](N)CC(=O)O)C(C)C)C(N)=O	·	-9.9%	-3.5%
N#C/C(=C\c1ccc2c(c1)OCCO2)C(=O)Nc1ccc(C(=O)O)cc1	·	-39.0%	-13.0%
Cc1cccc(C)c1NC(=S)NCCc1ccc(O)c(O)c1	0.7%	7.94µM*	?
O=C(Nc1nc2c(Cl)ccc(Cl)c2s1)C1CC1	·	10.8%	3.2%
O=C(CN(Cc1ccc(F)cc1)C(=O)c1csnn1)NC1CCCC1	·	-14.9%	22.4%
CCC(C)c1ccc(OCc2ccc(C(=O)OC)o2)cc1 (stereo not drawn)	·	26.5%	-23.9%
COc1cccc(C(=O)N/N=C(\C)CC(=O)Nc2ccc(N(C)C)cc2)c1	·	-30.4%	0.5%
CCC1(C)Cc2c(sc3nnn(Cc4ccccc4Cl)c(=O)c23)CO1 (stereo not drawn)	2.5%	?	-4.1%
N#Cc1c(N)nc(SCc2ccccn2)c(C#N)c1-c1cccs1	0.8%	12.6µM*	-15.2%
CC(C)(C)OC(=O)NC(Cc1ccccc1)C(O)c1ccco1 (stereo not drawn)	·	16.8%	-6.3%
C=CCN1CCN(C(=O)CCc2ccccc2)CC1	·	-5.1%	-5.5%
c1ccc(CN2CCC(Nc3ncnc4sccc34)CC2)cc1	-0.7%	?	?
CCC1CCCCN1c1nc(-c2ccncc2)nc2ccccc12 (stereo not drawn)	-1.6%	?	-13.0%
O=[N+]([O-])c1ccc(Cl)c(/C=N/NC(=S)Nc2ccccc2)c1	-5.1%	0.355µM*	2.24µM*
COc1c(OC(C)=O)ccc(/C=C/c2ccc3cccc(OC)c3n2)c1[N+](=O)[O-]	5.8%	?	-16.7%
C/C(=C\C(=O)c1ccccc1)Nc1ccc(O)cc1	20.8%	?	13.0%
COc1ccc(/C=C/C(=O)Nc2cc(C)nn2-c2nc3ccccc3[nH]2)cc1	-4.2%	1.78µM*	2.51µM*
Cc1ccc2c(Cl)cc(Cl)c(OCC(=O)NC(C)(C)C)c2n1	-1.2%	7.08µM*	?
COc1cc2ccccc2cc1C(=O)Nc1nnc(-c2ccncc2)o1	·	7.08µM*	10µM*
COc1cccc(N2CCN(C(=O)CCNS(=O)(=O)c3ccc4c(c3)c(=O)n(C)c(=O)n4C)CC2)c1	1.9%	19.2%	0.0%
SMILES	Luc counter	RORgamma inh	Gal4-VP16 FLuc
O=C(CCCn1c(=O)[nH]c2ccccc2c1=O)NCCSCc1ccccc1	·	-1.6%	-11.0%
C/C(=N\Nc1ccccn1)c1ccc(C#N)cc1	1.6%	-37.5%	-7.0%
COCCN1C(=O)/C(=C/c2ccc(N3CCCC3)cc2C)SC1=S	-17.0%	-1.7%	-0.8%
Cc1nc2cc(Nc3nnc(-c4ccccc4)c4ccccc34)ccc2n1C	·	7.08µM*	6.31µM*
Cc1ccc(S(=O)(=O)NCCC(=O)OCC(=O)NC(=O)c2cccn2C)cc1	·	-19.2%	-0.2%
COc1cccc(-c2csc(N3CCN(Cc4ccccc4)CC3)n2)c1	-1.3%	12.6µM*	?
CN(C)c1ccc(NC(=O)/C=C/c2c(Cl)cccc2Cl)cc1	-0.9%	-22.6%	-5.8%
CC(=O)C1CCCN(C(=O)c2ccc3nc(Cc4cccc(Cl)c4)oc3c2)C1 (stereo not drawn)	·	11.5%	0.0%
CCc1nnc(NC(=O)CSc2nnc(-c3ccccc3O)n2-c2ccc(C)cc2C)s1	10.9%	1.58µM*	?
Cc1cc(C)nc(NCCCc2ccccc2)n1	0.7%	2.4%	8.4%
S=C(NCc1ccco1)N1CCN(Cc2ccco2)CC1	-2.5%	7.9%	-5.3%
Cc1cc(NCCN2CCOCC2)n2nc(C)c(-c3ccc(Cl)cc3)c2n1	-6.0%	-38.0%	-14.9%
COc1cc(C)cc(OC)c1/C=C\C(=O)O	-2.6%[7.66 µM]	·	·
CN(Cc1ccccc1C#N)S(=O)(=O)c1cccs1	·	9.6%	-13.6%
COc1cc(CNCc2ccccn2)ccc1OCc1ccccc1Cl	-2.7%	14.1µM*	?
CCC(=O)Nc1nc2ccc(NC(C)=O)cc2s1	8.4%	7.8%	14.0%
CC(C)OC(=O)CC(=O)CSc1nc2c(c(-c3cccs3)c1C#N)CCC2	1.1%	14.2%	?
Cc1ccc(C)c(-n2c(Cc3cccs3)n[nH]c2=S)c1	·	7.08µM*	3.16µM*
CC(=O)Nc1ccc(NC(=O)CSc2nc3ccccc3o2)cc1	2.5%	15.7%	-1.6%
NC(=S)N/N=C1\CCSc2ccc(Cl)cc21	·	2µM*	10µM*
CC(=O)Nc1ccc(C(=O)CS(=O)(=O)c2ccc(C)cc2)cc1	1.8%	?	6.2%
CC1=C(C(=O)OCc2ccccc2)C(c2ccccc2OC(F)F)NC(=O)N1 (stereo not drawn)	14.2%	7.7%	-4.1%
CCC(C)NC(=O)CSc1nnc(-c2cc(OC)c(OC)c(OC)c2)c(-c2cc(OC)c(OC)c(OC)c2)n1 (stereo not drawn)	·	2.82µM*	?
COc1ccc(C(=O)O/N=C(\N)Cc2ccc(Cl)c(Cl)c2)cc1OC	2.7%	?	6.31µM*
O=C(c1ccc(COc2ccc(Cl)cc2)o1)N1N=C(C(F)F)CC1(O)C(F)F (stereo not drawn)	4.2%	?	?
SMILES	Luc counter	RORgamma inh	Gal4-VP16 FLuc
CC1CCC(C(C)C)C(P(=O)(c2ccccc2)c2ccccc2)C1 (stereo not drawn)	·	3.1%	-2.1%
O=C(CSC1=NCCS1)Nc1ccnc2ccccc12	2.5%	-39.2%	3.98µM*
CC(C)c1ccc(S(=O)(=O)N2CCN(C(=O)C3CCCC3)CC2)cc1	·	27.9%	8.7%
O=C(CN(C(=O)CCC(=O)Nc1ccccn1)c1ccc2c(c1)OCO2)NCc1ccc(F)cc1	·	4.6%	10.6%
Cc1ccc(C)c(OCCC(=O)NCCc2ccc(F)cc2)c1	·	13.9%	-3.2%
COC(=O)C1=C(N)OC2=C(C(=O)CC(C)(C)C2)C1c1cc2c(cc1Cl)OCO2 (stereo not drawn)	·	32.9%	-9.0%
O=S(=O)(c1ccccc1)c1ncc(C(F)(F)F)cc1O	2.7%	?	0.5%
Fc1ccccc1OCCn1c(=S)[nH]c2ccccc21	·	5.62µM*	4.47µM*
CC(C)OC(=O)[C@@H]1CC[C@H](C)[C@@H](CCC[C@@H]2CC=C[C@H](CC#N)O2)O1	-1.4%	?	4.3%
COc1ccc(-c2nc(N3CCN(C)CC3)sc2-c2ccc(OC)cc2)cc1	·	?	-19.8%
